Records with an inconclusive call do not appear. The source made the active and inactive calls. The call rests on the fitted dose curve; in most records, active means well fitted activation curve with a large enough effect in the repeat runs; inconclusive means weak or mixed curves; inactive means no such curve, though single readings can be large or run the other way.
On the % scale 0 is the no-effect control and ±100 the full control effect.

The nature of this assay: qHTS assay for small molecules that induce genotoxicity in human embryonic kidney cells expressing luciferase-tagged ATAD5 (AID 651632). Further: nearly all actives have a fitted effect of over 15% in size. The conditions noted are these: HEK293T ATAD5-luciferase induction, 16 h; series mostly up to 83.3 µM; activation: at the top concentration. The text has this: U.S. Tox21 Program National Center for Advancing Translational Sciences [NCATS] NIH Chemical Genomics Center [NCGC] U.S. Environmental Protection Agency [EPA] National Institutes of Environmental Health Sciences [NIEHS] National Toxicology Program [NTP] U.S. Food and Drug Administration [FDA] Tox21 Assay Overview: As cancer cells divide rapidly and during every cell division they need to duplicate their genome by DNA replication. The failure to do so results in the cancer cell death. Based on this concept, many chemotherapeutic agents were developed but have limitations such as low efficacy and severe side effects etc. A new cell based assay was developed to find the compounds that effectively block DNA replication either by directly damaging DNA or by inhibiting other cellular mechanisms. Enhanced Level of Genome Instability Gene 1 (ELG1; human ATAD5) protein levels increase in response to various types of DNA damage. Using a luciferase reporter-gene tagged with ATAD5, a cell-based assay [developed by Kyungjae Myung, NHGRI, NIH] was used to measure the induction of ATAD5 in human embryonic kidney cells (HEK293T). So, increase in luciferase activity can be used to identify the compounds that cause genetic stress.
Tox21 Assay Protocol Summary: For genotoxicity screening, 2,000 cells in 5 uL/well were dispensed into white, solid-bottom 1536-well plates using a Multidrop Combi (Thermo Scientific) dispenser. Following transfer of 23 nL compound or DMSO vehicle by a pin tool, the plates were incubated 16 hr at 37C and 5% CO2. 5 ul Amplite (AAT Bioquest, Inc.) was then added to each plate and following 30 min incubation at room temperature, luciferase activity was quantified on a ViewLux CCD-based plate reader.
For the compound `COc1cc2c(Nc3ccc(Br)cc3F)ncnc2cc1OCC1CCN(C)CC1`, the “activation” value was 4.38% (inactive).
The value for `CCCCOC(=O)[C@@H](C)Oc1ccc(Oc2ccc(C(F)(F)F)cn2)cc1` was -1.95% [at 95.3 µM] (inactive).
The value for `O=C(O)CCNC(=O)c1ccccc1` was -3.3% (inactive); that for `NC(=O)C1(N2CCCCC2)CCN(CCCC(=O)c2ccc(F)cc2)CC1` was -2.44% (inactive).
As for `COc1ccc(N=Nc2cc(C)c(N=Nc3ccc(S(=O)(=O)O)cc3)cc2OC)cc1`, the figure is -1.47% (inactive); as for `CCCCCCCCOC(C)=O`, -2.58% (inactive); as for `Cc1cccc(NC(=S)N(C)C)c1`, -0.633% (inactive).
Consider `C[C@H](CCC(=O)NCC(=O)O)[C@H]1CC[C@H]2[C@@H]3[C@H](O)C[C@@H]4C[C@H](O)CC[C@]4(C)[C@H]3C[C@H](O)[C@]12C`, for which the “activation” value was 0.179% (inactive).
The value for `CC(=O)OC(C)c1ccccc1` (stereo not given) was 1.44% (inactive); that for `CN[C@@H]1[C@H](O)[C@H](NC)[C@H]2O[C@@]3(O)C(=O)C[C@@H](C)O[C@H]3O[C@@H]2[C@H]1O` was 2.15% [at 39.1 µM] (inactive); that for `OC(CCN1CCCCC1)(c1ccccc1)c1ccccc1` was 2.1% (inactive).
As for `C[CH2][Ge]([Cl])([CH2]C)[CH2]C`, the figure is 2.93% [at 95.3 µM] (inactive).
As for `CC(C)COC(=O)/C=C/c1ccccc1`, the figure is -0.689% (inactive); as for `NS(=O)(=O)c1cc2c(cc1Cl)NC(C(Cl)Cl)NS2(=O)=O` (stereo not given), 3.55% [at 39.1 µM] (inactive).
With `CCc1nccnc1C`, the “activation” value is 2% (inactive).
The value for `COc1ccc(/C=N/NC(=O)c2ccncc2)cc1OC` was 0.866% (inactive).
`CCN(CCO)c1cccc(C)c1`: the “activation” value was -0.633% (inactive).
Consider `O=CN1CCOCC1`, for which the “activation” value is 2.07% (inactive).
For the compound `C=CCOc1c(Br)cc(C(C)(C)c2cc(Br)c(OCC=C)c(Br)c2)cc1Br`, the “activation” value was -5.45% (inactive).
As for `COc1cc([N+](=O)[O-])ccc1N`, the figure is 5.4% (inactive); as for `COc1ccc(OC)c(NC(=O)CC(C)=O)c1`, -2.79% (inactive).
The value for `CC(CC(=O)O)CC(C)(C)C` (stereo not given) was 2.6% (inactive); that for `CC(=O)OC(C)(C)Cc1ccccc1` was 1.2% (inactive); that for `CCOC(=O)OCC/C(SC(=O)OCC)=C(\C)N(C=O)Cc1cnc(C)nc1N` was 3.23% (inactive).
As for `C[N+](C)(C)CC(O)CCl` (stereo not given), the figure is 1.77% [at 95.3 µM] (inactive).
With `O=C(Nc1cccc(C2=NCCN2)c1)Nc1cccc(C2=NCCN2)c1`, the “activation” value is -4.52% (inactive).
The value for `CC(C)COC(=O)CC(C(=O)OCC(C)C)S(=O)(=O)O` (stereo not given) was -0.315% (inactive); that for `CCOC(=O)C(C)(C)C` was 1.53% [at 95.3 µM] (inactive).
As for `COCC(=O)Nc1c(I)c(C(=O)NCC(O)CO)c(I)c(C(=O)N(C)CC(O)CO)c1I` (stereo not given), the figure is -1.13% [at 39.1 µM] (inactive); as for `CCCCC(CC)C(=O)OC(C)C` (stereo not given), -2.02% (inactive).
With `Cc1nc([N+](=O)[O-])cn1-c1ccc([N+](=O)[O-])cc1`, the “activation” value is -1.39% (inactive).
The value for `O=C(CN1CCN(Cc2ccc3c(c2)OCO3)CC1)N1c2ccccc2Sc2ccccc21` was -9.96% (inactive); that for `O=C(O)Cc1cccc(-c2cc(CCCCCCc3ccc(O[C@H]4O[C@H](CO)[C@@H](O)[C@H](O)[C@@H]4O)c(-c4cccc(CC(=O)O)c4)c3)ccc2O[C@H]2O[C@H](CO)[C@@H](O)[C@H](O)[C@@H]2O)c1` was 3.94% (inactive); that for `CCS(=O)(=O)CCn1c([N+](=O)[O-])cnc1C` was 2.21% [at 39.1 µM] (inactive).
As for `CN=C(NC#N)NCCSCc1csc(N=C(N)N)n1`, the figure is 0.645% (inactive); as for `CCCCC[Si](OCC)(OCC)OCC`, 1.81% (inactive).
As for `Cc1cc(C)cc([N+](=O)[O-])c1`, the “activation” value was -0.619% [at 95.3 µM] (inactive).
As for `NC(=O)NC(=O)Cc1ccccc1`, the figure is 2.39% (inactive); as for `CCCCCCCCC(=O)OCC`, 1.04% (inactive).
The value for `C=C(C)C(=O)OCCCCCCOC(=O)C(=C)C` was 1.34% (inactive).

These data come from PubChem BioAssay (Tox21).
